Bioassay records: PubChem BioAssay, several laboratories
An excerpt weighted towards active compounds, which were near 4.5% of everything screened.
Efflux pump inh: inhibitors of Candida antifungal efflux pumps expressed in yeast; S. cerevisiae Candida pump triplex, Nile Red efflux; inhibition, % at 10 µM; actives 0.44% (n = 330,000); AID 485275;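 active = plate passing quality check with inhibition over a set limit, or well fluorescence over plate mean plus 4 SD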;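 note: Nile Red retained in pooled yeast measured as flow cytometry median fluorescence; 0% = buffer negative control and 100% = Enniatin B positive control; higher means more Nile Red kept so more efflux inhibition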
Rce1 inhib: blocks yeast Ras-converting enzyme | actives 0.27% (n = 290,000) | yeast membranes, quenched prenylated peptide cleavage fluorescence | calls only;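 active = fall in fluorescence gain of 50% or more versus controls, with final raw signal at or below 3038400; inconclusive = same 50% fall but final raw signal above 3038400; inactive = fall in fluorescence gain under 50%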;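 note: plate controls were neutral control wells for no effect and wells lacking membranes for full effect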
Target sequence (Q03530 whole entry, looked up): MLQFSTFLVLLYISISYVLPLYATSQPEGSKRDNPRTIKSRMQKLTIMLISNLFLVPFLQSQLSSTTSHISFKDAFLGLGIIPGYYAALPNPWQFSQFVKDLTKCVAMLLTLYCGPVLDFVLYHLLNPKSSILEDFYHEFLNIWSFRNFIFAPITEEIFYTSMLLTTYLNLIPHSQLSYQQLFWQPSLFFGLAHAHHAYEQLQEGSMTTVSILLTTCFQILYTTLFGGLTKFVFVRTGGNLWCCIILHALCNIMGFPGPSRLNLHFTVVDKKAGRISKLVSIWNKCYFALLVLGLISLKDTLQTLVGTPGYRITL
GRK2 inh: human GRK2 inhibition via aptamer displacement | inhibition of aptamer binding, % at 10 µM | bead flow cytometry, FAM-aptamer displacement from GRK2 | P25098 | actives 0.59% (n = 330,000);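 active = inhibition of aptamer binding above 40%, roughly 3 SD of noise, on plates passing a quality check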;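 note: median bead fluorescence of bound FAM aptamer so fluorescent compounds give negative values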
Rtt109 HAT inh: inhibitors of Candida albicans Rtt109/Vps75 histone acetyltransferase; actives 0.16% (n = 330,000); purified Rtt109/Vps75, ThioGlo CoA-SH fluorescence, 4 h; AID 540336; inhibition, % at 34.9 µM; Q5AAJ8;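 active = inhibition of at least 50% in every replicate; inconclusive = best replicate reaches 50% inhibition but some replicates fall short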
ALR H2O2 inh: inhibitors of human sulfhydryl oxidase ALR; actives 3.8% (n = 290,000); inhibition, % (no concentration beside the values); purified ALR, DTT oxidation, H2O2 HRP-luminol luminescence; P55789; AID 485317;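 active = mean replicate inhibition above about 79%, with every replicate also reaching it, limit read from the data; inconclusive = only one of the two criteria met; inactive = mean below limit and not every replicate reaching it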
Target sequence (P55789 whole entry, looked up): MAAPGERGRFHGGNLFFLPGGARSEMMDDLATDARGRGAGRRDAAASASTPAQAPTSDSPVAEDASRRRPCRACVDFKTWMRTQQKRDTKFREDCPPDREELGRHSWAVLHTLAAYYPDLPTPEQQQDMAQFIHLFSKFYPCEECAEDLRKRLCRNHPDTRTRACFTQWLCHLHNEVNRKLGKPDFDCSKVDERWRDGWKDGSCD
HDAC3 inhib: blocks human histone deacetylase 3 | O15379 | recombinant HDAC3, fluorogenic peptide/trypsin coupled, fluorescence | inhibition, % at 8.3 µM | actives 0.15% (n = 320,000) | AID 2718; in the data active = inhibition above about 26%, passing the limit was not always enough; inconclusive = no clear call, values can overlap the other calls
Cmpd fluor yeast: counter-screen for efflux pump inhibitors: compound fluorescence; shares compounds with Efflux pump inh; S. cerevisiae AD/pABC3, flow cytometry; fluorescence ratio to DMSO, % at 10 µM; actives 4% (n = 1,700);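 active = fluorescence ratio to DMSO above its plate's cutoff, the plate mean ratio plus 5 SD, cut at about 210% in these data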;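 note: unstained yeast with no Nile Red so the signal is compound autofluorescence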
Mdr1 pump inh: Candida Mdr1 efflux pump inhibition. shares compounds with Efflux pump inh. S. cerevisiae AD/CaMDR1, Nile Red efflux, flow cytometry. inhibition, % at 10 µM. actives 1% (n = 1,700). AID 588518; in the data active = inhibition above about 26%;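 note: 0% = DMSO vehicle and 100% = reference inhibitor; higher means more Nile Red retained so more efflux inhibition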
CaCdr2 efflux inh: inhibitors of Candida albicans Cdr2 efflux pump. Nile Red retention ratio vs DMSO, % at 10 µM. S. cerevisiae AD/CaCDR2, Nile Red retention, flow cytometry. AID 588520. shares compounds with Efflux pump inh. actives 4% (n = 1,700); in the data active = Nile Red retention ratio vs DMSO above about 190%;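 note: higher ratio means more blocking of Cdr2 efflux of the dye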
CaCdr1 efflux inh: blocks the Candida albicans Cdr1 efflux pump in yeast; shares compounds with Efflux pump inh; S. cerevisiae AD/CaCDR1, Nile Red efflux, flow cytometry; actives 1% (n = 1,700); inhibition, % at 10 µM; AID 588522;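 active = inhibition above the screen-wide mean plus twice its standard deviation, cut at about 32% in these data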
GRK2 inh confirm: confirmation of human GRK2 inhibitors displacing RNA aptamer; AID 504451; aptamer displacement, % at 10 µM; shares compounds with GRK2 inh; bead-bound GRK2, FAM-aptamer displacement, flow cytometry; actives 4% (n = 2,000);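 active = aptamer displacement above 40%, near three times the noise of non-fluorescent compounds, on plates passing quality checks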;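 note: negative values mostly reflect intrinsic compound fluorescence rather than true enhancement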
Aptamer quench: fluorescent aptamer quenching in GRK2 counter-screen dose response. AID 504521. shares compounds with GRK2 inh. fluorescence change (kMESF span), kMESF (no concentration beside the values). Fluorescent RNA aptamer beads, flow cytometry; hits give high values. 110 tested, under 10 active;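 active = compounds whose bead fluorescence drops by more than 37 kMESF across the dose range, marking them as dye quenchers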
Aptamer quench SP: aptamer fluorescence quenching in GRK2 counter-screen; shares compounds with GRK2 inh; 2,000 tested, under 10 active; Carboxyfluorescein RNA aptamer on beads, flow cytometry quenching; hits give low values; AID 504580; fluorescence response (% of DMSO), % at 10 µM;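 active = compounds that quench the bead-bound fluorescent RNA probe, cutting fluorescence to under half of the solvent control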;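 note: counterscreen run without GRK2 so only probe quenching by compound is measured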
GRK2 confirm 2: human GRK2 inhibition confirmation, cherry pick 2; 360 tested, under 10 active; bead-bound GRK2, FAM-aptamer displacement, flow cytometry; shares compounds with GRK2 inh; AID 504782; inhibition of aptamer binding, % at 10 µM;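 active = inhibition of aptamer binding above 40%, about triple the noise seen with nonglowing compounds, on plates passing quality control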;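 note: negative values mostly come from compounds that fluoresce themselves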
FAM quench SP: aptamer fluorescence quenching in GRK2 counter-screen | shares compounds with GRK2 inh | carboxyfluorescein RNA aptamer beads, flow cytometry quenching; hits give low values | fluorescence response vs DMSO, % at 10 µM | 360 tested, under 10 active | AID 588494;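 active = response vs DMSO under 50%, meaning signal dropped by over half, treated as fluorescence quencher; inconclusive = no clear call, values can overlap the other calls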;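 note: labelled aptamer on streptavidin beads without GRK2 as a quench counter-screen; 100% = bead fluorescence of DMSO wells and lower means quenching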
* = called active by the depositor; i = inactive; ? = inconclusive; / = no result given.

SMILES	Efflux pump inh	Rce1 inhib	GRK2 inh	Rtt109 HAT inh	ALR H2O2 inh	HDAC3 inhib	GRK2 inh confirm	Aptamer quench SP	others
CC(NS(=O)(=O)OCC(Cl)(Cl)Cl)c1ccc(Br)cc1 (centres undefined)	-0.1	i	3.0	1.9	-18.3	-1.0	/	/
Cc1ccc(NC(=O)c2noc3c2CCCCC3)cc1C	0.3	i	100.0*	-6.6	6.9	4.4	0.2	98.9
c1ccc(C[C@H]2CN=C(Nc3ccccc3)N2CCC2CCCC2)cc1	-0.1	/	68.0*	11.7	/	-0.9	-3.6	99.1
N/C(=N\OC(=O)c1cc(Cl)ccc1Cl)c1ccccn1	0.0	i	100.0*	-4.1	17.2	-0.6	-2.4	102.2
COc1ccccc1/C=C/C(=O)OCC(=O)N1CCc2ccccc21	0.1	/	95.0*	-4.2	/	0.6	-3.8	101.8
CC(C)(C)c1ccc(SCCc2ccccn2)cc1	-0.1	i	2.0	-4.0	/	3.2	/	/
COc1cc(C(C)=O)ccc1OCC(=O)Nc1ccc2nc(C)sc2c1	-0.1	/	5.0	-7.9	-6.7	3.2	/	/
COc1cccc(CNC(=O)c2cccc(S(=O)(=O)N3CCN(Cc4ccccc4)CC3)c2)c1	/	/	/	8.5	/	/	/	/
O=C(NCc1ccccc1)c1cccc(NC(=O)C2CCCC2)c1	/	/	/	-14.8	/	/	2.2	102.2
COc1ccc(S(=O)(=O)Nc2cc(C(C)C)c(O)cc2C)cc1	-0.1	i	1.0	-5.3	?	6.3	/	/
O=C(CC1OC(=O)c2ccccc21)Nc1ccccc1N1CCOCC1 (centres undefined)	0.0	i	0.0	-7.2	-7.2	-6.0	/	/
O=C(Cn1c(COc2ccccc2)nc2ccccc21)Nc1cccc(Cl)c1	0.4	i	100.0*	-12.9	-4.0	-8.0	/	/	GRK2 confirm 2=14.7;FAM quench SP=99.0
Cc1ccc2c(nc3s/c(=C\c4ccc(-c5ccccc5C(=O)O)o4)c(=O)n32)c1C	0.7*	i	49.0*	3.2	-3.5	1.5	2.4	104.9	Cmpd fluor yeast=102.2;Mdr1 pump inh=0.0;CaCdr2 efflux inh=120.6;CaCdr1 efflux inh=0.0
CC[C@@]12C(=O)N(c3ccc(OC)cc3)C(=O)N1[C@H](c1cccc(C)c1)[C@@H]1C(=O)N(Cc3ccccc3)C(=O)[C@@H]12	-0.1	i	0.0	2.6	4.6	9.5	/	/
O=C(NC1CCCc2ccccc21)c1cccc(S(=O)(=O)N2CCN(c3ccccc3)CC2)c1 (centres undefined)	1.9*	i	2.0	3.7	-0.5	1.6	0.9	127.5	Cmpd fluor yeast=113.2;Mdr1 pump inh=0.5;CaCdr2 efflux inh=114.4;CaCdr1 efflux inh=0.5
COc1cccc(C2=NO[C@@H]3C(=O)N(c4ccc5c(c4)OCCO5)C(=O)[C@H]23)c1OC	-0.1	i	3.0	-5.6	-26.8	0.5	/	/	GRK2 confirm 2=1.1;FAM quench SP=102.0
O=C(O)CNS(=O)(=O)c1ccc2c3c(cccc13)C(=O)N2	0.7*	i	78.0*	1.4	-47.2	-15.5	-1.3	100.0	Cmpd fluor yeast=111.2;Mdr1 pump inh=-0.2;CaCdr2 efflux inh=100.1;CaCdr1 efflux inh=0.0
CCN1C[C@@H]2[C@@H]3C(=O)N(C)C(=O)[C@@H]3[C@](C)(C1=O)N2C(=O)c1ccc(C(F)(F)F)cc1	/	/	/	-3.6	/	/	/	/
Cc1ccc(-c2nn(-c3ccccc3)cc2C2CC(c3cccs3)=NN2C(=O)CCC(=O)O)cc1 (centres undefined)	-0.2	i	0.0	10.1	9.1	-10.2	/	/
COc1cccc(/C=C2\SC(=O)N(CC(=O)NC3C=CS(=O)(=O)C3)C2=O)c1 (centres undefined)	0.3	i	0.0	9.1	41.6	4.4	/	/
O=C(O)c1ccc(-c2ccc(/C=c3/sc4nc5ccccc5n4c3=O)o2)cc1Cl	0.8*	i	80.0*	-4.3	8.3	9.8	60.1*	94.5	Cmpd fluor yeast=103.0;Mdr1 pump inh=0.1;CaCdr2 efflux inh=147.5;CaCdr1 efflux inh=0.3;Aptamer quench=10.1
COc1cccc(Cn2c(=S)[nH]c3ccc(N4CCOCC4)cc3c2=O)c1	0.2	i	43.0*	3.4	8.4	2.5	-1.1	103.0
CC1(C)CC(=O)C2=C(C1)OC(=O)CC2c1cccs1 (centres undefined)	0.0	i	1.0	-3.1	-2.3	-0.5	/	/
CCN1C(=O)[C@@H]2Cc3c([nH]c4ccccc34)C(c3ccc(OC)cc3)N2C1=S (some centres undefined)	-0.1	i	36.0	3.8	-6.1	1.2	/	/
O=C(O)CC(C(=O)O)N1C(=O)/C(=C/c2ccc(-c3nc4ccccc4s3)o2)SC1=S (centres undefined)	-0.1	i	44.0*	8.8	49.0	16.3	7.6	180.7	Cmpd fluor yeast=101.2;Mdr1 pump inh=-0.2;CaCdr2 efflux inh=107.2;CaCdr1 efflux inh=0.0
SMILES	Efflux pump inh	Rce1 inhib	GRK2 inh	Rtt109 HAT inh	ALR H2O2 inh	HDAC3 inhib	GRK2 inh confirm	Aptamer quench SP	others
COc1ccc(S(=O)(=O)Nc2c(C)cccc2C)cc1-n1cnnn1	-0.1	i	0.0	-0.9	1.1	0.0	/	/
N/C(=N\c1nc2ccccc2o1)NC(=O)c1ccccc1Br	0.0	i	0.0	-2.5	/	-2.3	/	/
CC(Oc1cccc2cccnc12)C(=O)N/N=C/c1ccc2c(c1)OCO2 (centres undefined)	-0.1	i	2.0	-2.7	-3.7	2.8	/	/
CN(/N=C/c1ccc(-c2ccc([N+](=O)[O-])cc2)o1)c1ccccc1	-0.1	i	0.0	1.8	3.0	-1.3	/	/
Nc1ccc2nc(-c3cccc(-c4nc5ccc(N)cc5[nH]4)c3)[nH]c2c1	2.1*	i	99.0*	-5.4	98.7*	-8.1	-53.1	89.6	Cmpd fluor yeast=101.1;Mdr1 pump inh=-0.2;CaCdr2 efflux inh=118.5;CaCdr1 efflux inh=0.1
NC(=O)COC(=O)CCCSc1nc2ccccc2s1	-0.2	i	51.0*	-0.6	-27.4	-6.9	0.7	96.7
O=C(COC(=O)C1CCN(S(=O)(=O)c2ccccc2)CC1)NCCc1ccccc1	-0.1	/	0.0	7.4	/	0.6	/	/
